Screen size: about 5,500 compounds; about 2,000 (36%) were called active. About 18% were inconclusive and are not listed. Cut-off read from the data, not from the text of the source: active = normalized growth mostly below about 0.91 (no sharp cut-off); inconclusive = no clear call, values can overlap the other calls; inactive = mostly above about 0.92. The list shows a part of the results.
Experiment: chemical genetic growth profiling, strain panel (AID 1159580);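 note: tested at 20 µM; growth read once vehicle control cultures reached saturation at 30 °C; 1 = growth at the plate median or of vehicle wells; lower values mean less growth of the strain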
Conditions: growth OD
[1] = S. cerevisiae deletion strains, locus YAL013W, strain DEP1, hits give low values
[2] = S. cerevisiae deletion strains, locus YBR229C, strain ROT2, hits give low values
[3] = S. cerevisiae deletion strains, locus YDL101C, strain DUN1, hits give low values
[4] = S. cerevisiae deletion strains, locus YDR150W, strain NUM1, hits give low values
[5] = S. cerevisiae deletion strains, locus YEL061C, strain CIN8, hits give low values
[6] = S. cerevisiae deletion strains, locus YGR078C, strain PAC10, hits give low values
[7] = S. cerevisiae deletion strains, locus YHR030C, strain SLT2, hits give low values
[8] = S. cerevisiae deletion strains, locus YHR087W, strain rtc3, hits give low values
[9] = S. cerevisiae deletion strains, locus YJL187C, strain SWE1, hits give low values
[10] = S. cerevisiae deletion strains, locus YJR043C, strain POL32, hits give low values
[11] = S. cerevisiae deletion strains, locus YJR075W, strain HOC1, hits give low values
[12] = S. cerevisiae deletion strains, locus YKL190W, strain CNB1, hits give low values
[13] = S. cerevisiae deletion strains, locus YLR039C, strain RIC1, hits give low values
[14] = S. cerevisiae deletion strains, locus YLR058C, strain SHM2 (second series), hits give low values
[15] = S. cerevisiae deletion strains, locus YLR085C, strain ARP6, hits give low values
[16] = S. cerevisiae deletion strains, locus YLR262C, strain YPT6, hits give low values
[17] = S. cerevisiae deletion strains, locus YML094W, strain GIM5, hits give low values
[18] = S. cerevisiae deletion strains, locus YMR219W, strain ESC1, hits give low values
[19] = S. cerevisiae deletion strains, locus YMR263W, strain SAP30, hits give low values
[20] = S. cerevisiae deletion strains, locus YNL153C, strain GIM3, hits give low values
[21] = S. cerevisiae deletion strains, locus YNL298W, strain CLA4 (second series), hits give low values
[22] = S. cerevisiae deletion strains, locus YNL322C, strain KRE1, hits give low values
[23] = S. cerevisiae deletion strains, locus YNR030W, strain Alg12, hits give low values
[24] = S. cerevisiae deletion strains, locus YPL055C, strain LGE1, hits give low values
[25] = S. cerevisiae deletion strains, locus YPL241C, strain CIN2, hits give low values
[26] = S. cerevisiae deletion strains, locus YPR135W, strain CTF4, hits give low values

Measured: normalized growth

Cc1ccc(C)n1-c1ccc(C(=O)NNC(=O)c2ccc3nccnc3c2)cc1
inactive: [1] 0.989 | [2] 1 | S. cerevisiae deletion strains, locus YCL061C, strain MRC1, hits give low values 1.06 | [3] 0.989 | [4] 1.04 | [5] 1.01 | [6] 1.01 | [7] 1.14 | [8] 0.986 | [9] 0.979 | [10] 1.02 | [11] 1.06 | [12] 0.991 | [13] 1.01 | [14] 0.999 | [15] 0.921 | [16] 1.11 | [17] 0.98 | [18] 0.989 | [19] 0.986 | S. cerevisiae deletion strains, locus YNL128W, strain TEP1, hits give low values 0.991 | [20] 1.02 | [21] 0.992 | [22] 0.999 | [23] 1 | [24] 0.995 | [25] 0.976 | [26] 1.13 | S. cerevisiae strains, strain wild type, hits give low values 0.993

Cc1ccc(C)n1-c1ccc(C(=O)NNS(=O)(=O)c2ccc(Cl)cc2)cc1
inactive: [1] 1.01 | [2] 1.01 | [3] 1.04 | [4] 0.991 | [5] 1.01 | [6] 1.01 | [7] 0.955 | [8] 1.01 | [9] 1.02 | [10] 0.999 | [11] 0.995 | [12] 0.978 | [13] 0.985 | [14] 1 | [15] 0.962 | [16] 0.98 | [17] 1.1 | [18] 1 | [19] 1 | S. cerevisiae deletion strains, locus YMR307W, strain GAS1, hits give low values 0.979 | [20] 1.01 | [21] 0.945 | [22] 1 | [23] 0.993 | S. cerevisiae deletion strains, locus YOL006C, strain TOP1, hits give low values 1.03 | [24] 1.01 | [26] 0.946
active: [25] 1.14 [resistant]

Cc1cc(C(=O)NNS(=O)(=O)c2ccc(F)c(Cl)c2)nn1-c1c(Cl)cc(Cl)cc1Cl
inactive: S. cerevisiae deletion strains, locus YAR019C, strain CDC15, hits give low values 0.978 | S. cerevisiae deletion strains, locus YBL105C, strain PKC1, hits give low values 0.979 | S. cerevisiae deletion strains, locus YBR135W, strain CKS1, hits give low values 0.985 | S. cerevisiae deletion strains, locus YBR136W, strain MEC1, hits give low values 0.987 | S. cerevisiae deletion strains, locus YBR160W, strain CDC28, hits give low values 0.98 | S. cerevisiae deletion strains, locus YDL017W, strain CDC7, hits give low values 0.985 | S. cerevisiae deletion strains, locus YDL028C, strain MPS1, hits give low values 0.985 | [3] 0.975 | S. cerevisiae deletion strains, locus YDL108W, strain KIN28, hits give low values 0.99 | S. cerevisiae deletion strains, locus YDL132W, strain cdc53, hits give low values 0.974 | S. cerevisiae deletion strains, locus YDL214C, strain PRR2, hits give low values 1.04 | S. cerevisiae deletion strains, locus YDR052C, strain DBF4, hits give low values 0.987 | S. cerevisiae deletion strains, locus YDR054C, strain cdc34, hits give low values 0.983 | S. cerevisiae deletion strains, locus YDR226W, strain ADK1, hits give low values 0.98 | S. cerevisiae deletion strains, locus YDR477W, strain SNF1, hits give low values 1.03 | S. cerevisiae deletion strains, locus YER123W, strain YCK3, hits give low values 1.04 | S. cerevisiae deletion strains, locus YER133W, strain GLC7, hits give low values 1.04 | S. cerevisiae deletion strains, locus YFL009W, strain cdc4, hits give low values 0.982 | S. cerevisiae deletion strains, locus YFL029C, strain CAK1, hits give low values 0.988 | S. cerevisiae deletion strains, locus YFR003C, strain YPI1, hits give low values 0.981 | S. cerevisiae deletion strains, locus YFR019W, strain FAB1, hits give low values 1.02 | S. cerevisiae deletion strains, locus YFR028C, strain CDC14, hits give low values 0.979 | S. cerevisiae deletion strains, locus YGR040W, strain KSS1, hits give low values 1.03 | S. cerevisiae deletion strains, locus YGR052W, strain FMP48, hits give low values 1.1 | S. cerevisiae deletion strains, locus YGR092W, strain DBF2, hits give low values 1.02 | [7] 1.09 | S. cerevisiae deletion strains, locus YHR079C, strain IRE1, hits give low values 1.05 | S. cerevisiae deletion strains, locus YHR082C, strain KSP1, hits give low values 1.11 | S. cerevisiae deletion strains, locus YHR205W, strain SCH9, hits give low values 1.04 | S. cerevisiae deletion strains, locus YIL147C, strain SLN1, hits give low values 0.99 | S. cerevisiae deletion strains, locus YJL095W, strain BCK1, hits give low values 1.07 | S. cerevisiae deletion strains, locus YJL128C, strain PBS2, hits give low values 0.905 | S. cerevisiae deletion strains, locus YJL157C, strain FAR1, hits give low values 1.03 | S. cerevisiae deletion strains, locus YJR016C, strain ILV3, hits give low values 0.982 | S. cerevisiae deletion strains, locus YJR066W, strain TOR1 (second series), hits give low values 1.05 | S. cerevisiae deletion strains, locus YJR066W, strain TOR1, hits give low values 1.02 | S. cerevisiae deletion strains, locus YKL048C, strain ELM1, hits give low values 1.01 | S. cerevisiae deletion strains, locus YKL067W, strain YNK1, hits give low values 1.03 | S. cerevisiae deletion strains, locus YKL101W, strain HSL1, hits give low values 1.02 | S. cerevisiae deletion strains, locus YKL193C, strain SDS22, hits give low values 0.996 | S. cerevisiae deletion strains, locus YKL203C, strain TOR2, hits give low values 1.13 | S. cerevisiae deletion strains, locus YLR113W, strain HOG1, hits give low values 1.06 | S. cerevisiae deletion strains, locus YLR133W, strain CKI1, hits give low values 1.02 | S. cerevisiae deletion strains, locus YLR403W, strain SFP1, hits give low values 1.06 | S. cerevisiae deletion strains, locus YML070W, strain DAK1, hits give low values 1.03 | S. cerevisiae deletion strains, locus YMR001C, strain CDC5, hits give low values 0.993 | S. cerevisiae deletion strains, locus YMR205C, strain PFK2 (second series), hits give low values 1.03 | S. cerevisiae deletion strains, locus YMR277W, strain FCP1, hits give low values 0.978 | S. cerevisiae deletion strains, locus YNL006W, strain LST8, hits give low values 0.994 | S. cerevisiae deletion strains, locus YNL020C, strain ARK1, hits give low values 1.03 | S. cerevisiae deletion strains, locus YNL161W, strain CBK1, hits give low values 0.988 | S. cerevisiae deletion strains, locus YNL183C, strain NPR1, hits give low values 1.13 | S. cerevisiae deletion strains, locus YNL207W, strain RIO2, hits give low values 0.986 | S. cerevisiae deletion strains, locus YNL222W, strain SSU72, hits give low values 0.99 | S. cerevisiae deletion strains, locus YNL307C, strain MCK1 (second series), hits give low values 1.04 | S. cerevisiae deletion strains, locus YOL078W, strain AVO1, hits give low values 0.99 | S. cerevisiae deletion strains, locus YOL136C, strain PFK27, hits give low values 1.04 | S. cerevisiae deletion strains, locus YOR061W, strain CKA2, hits give low values 1.03 | S. cerevisiae deletion strains, locus YOR119C, strain RIO1, hits give low values 1.08 | S. cerevisiae deletion strains, locus YOR231W, strain MKK1, hits give low values 1.03 | S. cerevisiae deletion strains, locus YOR329C, strain SCD5, hits give low values 0.985 | S. cerevisiae deletion strains, locus YPL031C, strain PHO85, hits give low values 1.04 | S. cerevisiae deletion strains, locus YPL153C, strain RAD53, hits give low values 1.03 | S. cerevisiae deletion strains, locus YPL204W, strain HRR25, hits give low values 1.04 | S. cerevisiae deletion strains, locus YPL209C, strain IPL1, hits give low values 0.987 | S. cerevisiae deletion strains, locus YPL256C, strain CLN2, hits give low values 1.02 | S. cerevisiae deletion strains, locus YPR025C, strain CCL1, hits give low values 0.981 | S. cerevisiae deletion strains, locus YPR106W, strain ISR1, hits give low values 0.98 | S. cerevisiae deletion strains, locus YPR111W, strain DBF20, hits give low values 0.964 | S. cerevisiae deletion strains, strain NNK1, hits give low values 0.986 | S. cerevisiae deletion strains, strain TSCII, hits give low values 0.995
